Compounds with a hit are over-represented: about 19% of the library has one in this group of screens.
Shiga toxin inh: blocks Shiga toxin action in Vero cells; Vero cells, Shiga toxin protein synthesis inhibition reporter; inhibition, % at 38.7 µM; hit rate 9.2% among 290,000; AID 2315; in the data active means inhibition mostly above about 28%, no sharp cut-off; inactive means mostly below about 43%; further: 0% is about no effect
Pf growth 48h: inhibits P. falciparum growth in the first generation, 48 h; Potency, µM (highest dose often 28.7 µM), inactives show at the highest dose activity change, negative = inhibition, hits mostly inhibitors; hit rate 5.9% among 310,000; AID 504832; P. falciparum luciferase growth in erythrocytes, 48 h; further: potency means the concentration at half of the fitted maximal effect; on the % scale 0 is the no-effect control and ±100 the full control effect
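Read-out is firefly luciferase luminescence from an integrated reporter in P. falciparum, so falling signal marks reduced parasite growth. Infected erythrocytes were at 2% hematocrit and 0.1% parasitemia (final) in Albumax-supplemented RPMI 1640.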
SARS PLpro yeast: SARS-CoV PLP inhibition in yeast; S. cerevisiae expressing SARS-CoV PLpro, growth rescue; Potency, µM (doses to about 32.9 µM), for the others: top-dose activity, positive = growth rescue, hits mostly activators; hit rate 0.19% among 330,000; calls by dose curve; further: potency means the concentration at half of the fitted maximal effect; 0% is about no effect; nearly all actives have a fitted effect of over 55% in size
AMA1 RON2 block: inhibitors of Plasmodium falciparum AMA1-RON2 interaction | hit rate 0.2% among 360,000 | Potency, µM (titrated, usually from 58.2 µM), without a hit: top-dose activity change, negative = inhibition, actives largely listed as inhibitors | AlphaScreen AMA1-biotinylated RON2 peptide binding | AID 720542;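 further: potency means the concentration at half of the fitted maximal effect; 0% = vehicle wells and -100% = peptide control; nearly all actives have a fitted effect of over 45% in size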
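AMA1 (3D7) with his tag at 25 nM final met compounds first, then biotinylated RON2 peptide at 25 nM; detection used donor plus acceptor beads, 10 µg/mL apiece, read by AlphaScreen after 30 min at room temperature.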
Cycloheximide cs: counter-screen hit for Shiga toxin inhibitors, cycloheximide. cell reporter, cycloheximide protein synthesis inhibition counterscreen. max response, %. hit rate 12% among 300,000. AID 2314; in the data active means max response mostly above about 13%, no sharp cut-off; inactive means mostly below about 14%; further: read at 38.3 µM for the half of the compounds with a filed dose; 0% is about no effect
Pf growth 96h: P. falciparum growth inhibition at 96 hour, primary screen for plastid delayed-death inhibitors; P. falciparum luciferase reporter growth, 96 h; Potency, µM (top dose mostly 28.7 µM), for the others: at the highest dose activity change, negative = inhibition, usual class: inhibitors; hit rate 6.9% among 320,000; AID 504834; further: potency means the concentration at half of the fitted maximal effect; on the % scale 0 is the no-effect control and ±100 the full control effect
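Delayed-death screen, second-generation endpoint: infected erythrocytes, 2% hematocrit, 0.05% parasitemia final; 96 hours at 37 C, 5% CO2; luciferase detection reagent; luminescence decrease equals reduced growth.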
An asterisk follows results filed as active; u = inconclusive; x = not tested or not shown; + = active, no number; ! = not confirmed by another sample; [ ] = dose if it differs, or a comment. Unless noted, the call rests on the fitted dose curve; in most records, active means well fitted curve in the direction sought with a large enough effect; inconclusive means small, poorly fitted or top-dose-only effect, or another doubt; inactive means no such curve, though single readings can be large; an effect the other way counts as inactive or inconclusive.

SMILES	Shiga toxin inh	Pf growth 48h	SARS PLpro yeast	AMA1 RON2 block	Cycloheximide cs	Pf growth 96h
CCS(=O)(=O)N1Cc2ccccc2CC1C(=O)Nc1ccc(OC)c(OC)c1 (stereo not drawn)	-9	-14%	5%	-24%	-3	-7%
O=S(=O)(NCc1cn2ccccc2n1)c1ccccc1F	25	126%	2%	-3%	7	39%
Cc1cccnc1NC(=O)C1CCN(S(=O)(=O)c2c(C)noc2/C=C/c2ccco2)CC1	3	u	-3%	-9%	-1	u
COC(=O)c1ccc(NC(=O)CC(=O)Nc2ccc(C(=O)OC)cc2)cc1	-3	30%	6%	8%	-1	16%
CC(=O)Nc1c(C(=O)Nc2ccc3c(c2)OCO3)oc2ccccc12	114*	252%	-3%	-13%	42*	268%
O=C(NCc1ccc(F)cc1F)Nc1cnccc1C(F)(F)F	-2	-2%	-1%	-2%	-2	-9%
O=C(Nc1cccc2ncccc12)c1cc([N+](=O)[O-])ccc1Cl	11	5%[0.00184 µM]	-1%	3%	-5	12µM*
CCc1cc2cc(C(=O)Nc3ccc(C)cc3)sc2s1	22	u	8%	-6%	11	2.3µM*
CC1CCCCCCC1OC(=O)c1ccccc1C(=O)O (stereo not drawn)	x	x	x	15%	x	x
CCN(CC(=O)Nc1cc(S(=O)(=O)N2CCCCC2)ccc1Cl)Cc1ccccc1	x	10µM*	-2%	-3%	x	10µM*
Cc1ccccc1CCNC(=O)c1ccc(Cl)c(S(=O)(=O)N2CC(C)OC(C)C2)c1 (stereo not drawn)	x	13µM*	-4%	-3%[11.6 µM]	x	13µM*
COc1cc2[nH]c(-c3ccc(C)cc3)cc(=O)c2cc1OC	+!	-26%	15%	24%	29*	u
CC(C)C(C(=O)Nc1ccc2c(c1)OCCOCCOCCOCCO2)N1C(=O)c2ccccc2C1=O (stereo not drawn)	-3	-10%	-5%	-7%	-9	-13%
Nc1cc(Cl)nc(N/N=C/c2ccc([N+](=O)[O-])cc2)n1	10	u	15%	5%[11.6 µM]	6	4.7µM*
Cc1ccc(NC(=O)CNC(=O)C2CCCCC2)nc1	x	13%	9%	-12%	x	10%
CSc1nc(NCc2ccco2)c2c3c(sc2n1)CN(C)CC3	-13	2.9µM*	0%	x	-3	-3%[5.75 µM]
COCCn1c(SCc2cnc(-c3ccccc3)s2)nnc1-c1ccncc1	-4	u	3%	-6%	5	9.3µM*
O=C(NCc1ccc2[nH]c3c(c2c1)CCCC3)c1ccc(S(=O)(=O)N2CCCCC2)cc1	-9	u	2%	7%	-2	10µM*
O=C(Nc1ccc(Cl)cc1)NC1CCCCC1	100	48%	2%	14%	38*	374%
O=C(COc1coc(CN2CCCc3ccccc32)cc1=O)Nc1ccccc1	x	u	-1%	9%	x	u
C=CCNC(=O)N1CCC(n2nccc2NC(=O)CCCc2ccccc2)CC1	-7	6%	3%	0%	1	u
Cc1ccc(SCCC(=O)NCCSCc2ccco2)cc1	25	-2%	-1%	-19%	-2	22%
CCOc1ccc(OCC(=O)Nc2cc(Cl)ccc2-n2cncn2)cc1	x	x	x	-7%	x	x
O=C(Nc1cccc(C(F)(F)F)c1)c1cc(Br)cc2c1OCC2	3	51%	0%	9%	1	20%
Clc1c(-c2nnc3n2CCCCC3)sc2ccccc12	-8	x	1%	3%	3	u
SMILES	Shiga toxin inh	Pf growth 48h	SARS PLpro yeast	AMA1 RON2 block	Cycloheximide cs	Pf growth 96h
Oc1ccc(/C=N/Nc2cc(N3CCOCC3)nc(N3CCOCC3)n2)cc1O	-8	u	-5%	30%	-1	29%
COc1ccc(C(C)=O)cc1CSc1nnc(Nc2ccccc2)s1	-6	u	7%	-5%	-5	6.6µM*
C=CCn1c(C)cc(-c2csc(NCC)n2)c1C	89*	u	-4%	-21%	43*	u
Cn1c(SCC(=O)N2CCN(S(=O)(=O)c3ccc(Cl)cc3)CC2)nc2ccccc21	6	x	-1%	-11%	-2	10µM*
Cc1cc(C(=O)N[C@H](c2ccccc2)[C@@]2(C)C[C@@H]2[C@@H](C)C(=O)Nc2ccc3ccccc3c2)no1	-11	u	14%	11%	-2	12µM*
CC(C)(C)c1ccc(Oc2ccc(NC(=O)c3ccccc3C(=O)O)cn2)cc1	-7	u	-2%	34%	-4	5%
Cc1cccc(NCC(=O)N/N=C\c2ccc[nH]2)c1	-12	-1%	1%	91%	1	7%
COc1ccc(-c2cn3cccnc3n2)cc1Br	99*	55%	-56%	-3%[2.32 µM]	15*	22%
O=c1c2ccccc2cnn1-c1ccc(Cl)nn1	42*	100%	1%	1%	18*	42%
C=C(C)[C@H]1CN[C@H](C(=O)O)[C@H]1CC(=O)O	47*!	-8%	x	10%	-5	-13%
CCN(CC(=O)Nc1cc(S(=O)(=O)N2CCOCC2)ccc1Cl)Cc1ccccc1	x	12µM*	3%	37%	x	12µM*
N#Cc1cc(-c2ccccc2)cnc1Cl	46	21%	3%	5%	7	56%
C=CCN1C(=O)/C(=C/c2ccc(O)cc2)S/C1=N/c1nccs1	8	-21%	-11%	-9%	4	u
Cc1cc(=O)n2nc(N3CCCC(C(=O)N4CCc5ccccc54)C3)sc2n1 (stereo not drawn)	-13	-27%	-4%	3%	-3	u
COc1ccc(N2CCN(C(=O)c3cccc(N4C(=O)C5C6C=CC(C6)C5C4=O)c3)CC2)cc1 (stereo not drawn)	-4	10µM*	11%	2%	1	61%
O=C(Nc1ccc2c(c1)OCO2)c1ccc(Br)o1	69*	x	-7%	3%	48*	99%
CC(Oc1cccc(Cl)c1)C(=O)Nc1nc(-c2ccccn2)cs1 (stereo not drawn)	x	2.6µM*	-4%	4%	x	2.6µM*
